# Test results published in PubChem BioAssay AID463173 (ICCB-Longwood Screening Facility, Harvard Medical School, 2010).
# In all, about 52,000 compounds went through this assay and about 4,300 (8.3%) were called active. This excerpt belongs to a sample that is enriched for actives. A number with no mark means an inactive call. Rule as the data show it: active = survival mostly below about 52% (no sharp cut-off); inactive = mostly above about 56%.
# Tested on: DeltatarO mutant
# Test: growth inhibition of S. aureus wild type versus tarO mutant, primary screen, teichoic acid synthesis inhibitors, RN4220, OD600 (AID 463173)
# Settings: OD600, 18 h, hits give low values, screened at 18.75 µg/mL (by protocol)
row,SMILES,survival
1,COc1ccc(C2=NC(c3ccncc3)=Nc3ccc(Br)cc3N2)cc1,82%
2,COc1ccc(Cl)cc1N(C)C(=O)Cc1noc2ccc(C)cc12,50%
3,O=C(CN1C(=O)CC(c2ccco2)Sc2ccccc21)Nc1cccc(C(F)(F)F)c1 (stereo unspecified),103%
4,Cc1cc(C)c2c(n1)SCC(=O)N2CC(=O)Nc1ccc(C)c(C)c1,115%
5,CC(C)c1ccccc1Oc1c(C(F)(F)F)oc2c(CN3CCN(C)CC3)c(O)ccc2c1=O,49%
6,O=C(Nc1ccc(Cl)cc1F)c1cc(S(=O)(=O)NCc2ccc3c(c2)OCO3)ccc1F,77%
7,Cc1cc(C)cc(-n2c(SCC(=O)Nc3nnc(C)s3)nc3c([nH]c4ccccc43)c2=O)c1,68%
8,Cc1c(NC(=O)c2cc(=O)c3cc(Cl)ccc3o2)c(=O)n(-c2ccccc2)n1C,43% (active)
9,CCn1c2ccccc2c2cc(NC(=O)COC)ccc21,43% (active)
10,CCN(c1cccc(C)c1)c1ncnc2c1cnn2-c1cccc(Cl)c1,70%
11,CCn1cc(C(=O)NCc2ccccc2)c(=O)c2cc(S(=O)(=O)N3CCc4ccccc4C3)ccc21,73%
12,Cc1ccc(NCc2nnc(SCc3cc(C)ccc3C)o2)c(C)c1,91%
13,COC(=O)c1ccccc1NC(=O)Cn1c(=O)n(CCC(=O)NCc2ccccc2OC)c(=O)c2ccccc21,82%
14,COC(=O)CSc1nc2sc3c(c2c(=O)n1Cc1ccccc1)CCC(C(C)(C)C)C3 (stereo unspecified),66%
15,CCOC(=O)c1ccc(NC(=O)c2csc3c2CCCC3)cc1,36% (active)
16,O=C(c1cnc2c(c1)COc1ccccc1-2)c1ccccc1O,3% (active)
17,CCS(=O)(=O)N1CCc2cc(C(=O)Nc3cc(C(F)(F)F)ccc3Cl)ccc21,48%
18,COc1ccc(C)cc1NCc1nnc2n1CCCCC2,20% (active)
19,COc1ccc(-n2nc(C(=O)Nc3ccc(C(C)=O)cc3)nc2-c2ccccc2)cc1,49% (active)
20,COc1ccc(Cl)cc1C(=O)N1CCCC1,100%
21,Cc1cccc(N2CCN(C(=O)C3CCN(S(=O)(=O)c4c(C)noc4C)CC3)CC2C)c1 (stereo unspecified),100%
22,CCC1Oc2ccccc2N(CC(=O)NCc2ccccc2)C1=O (stereo unspecified),-1% (active)
23,COc1cccc(-c2nc(S(=O)(=O)c3ccc(C)cc3)c(N3CCCCCC3)o2)c1,55%

row,SMILES,survival
1,Cc1cccc(-c2nc(CSCC(=O)NCCc3ccc(Cl)cc3)c(C)o2)c1,-7% (active)
2,CCn1c2c(c(=O)n3ncc(C(=O)Nc4ccc(F)c(Cl)c4)c13)CN(Cc1ccc(OC)cc1)CC2,17% (active)
3,Cc1ccc(C)c(-n2c3nc(=O)[nH]c(=O)c-3cc3c(C)nn(-c4ccccc4)c32)c1,92%
4,O=C(Cc1ccccc1)Nc1sc2c(c1C(=O)Nc1ccccc1Cl)CCC2,34% (active)
5,Fc1ccc(-c2noc3ncnc(NCc4ccc(Cl)cc4)c23)cc1,84%
6,Cc1ccc(CNc2nc3ccccc3c3nc(-c4cccc(C)c4)nn23)cc1,18% (active)
7,Cn1nnnc1SCCCNCc1ccccc1OCc1ccccc1F,72%
8,O=C(NCc1ccccc1)c1ccc2c(c1)nc1n2CCOC1,84%
9,CC(C)CCNC(=O)c1c[nH]c2ccc(S(=O)(=O)Nc3cccc(C(F)(F)F)c3)cc2c1=O,74%
10,O=C(NCc1ccccc1)c1ccc(Cn2c(=O)c3cccn3c3cccnc32)cc1,108%
11,CCCN1CCN(CCCNC(=O)c2cc3c(s2)-c2ccccc2OC3)CC1,85%
12,CCOC(=O)c1c(-c2ccccc2)oc2ccc(NS(=O)(=O)c3ccccc3)cc12,35% (active)
13,CC(=O)c1cccc(-n2c(CCC(=O)O)ccc2-c2ccccc2)c1,74%
14,Cc1ccc(C2=Nc3ccccc3N=C(c3ccc(F)cc3)C2)c(O)c1,60%
15,CN(C)S(=O)(=O)c1ccc2c(c1)N(CC(=O)N1CCN(c3ccccc3F)CC1)CCS2,119%
16,CCc1ccc(C2C(C(=O)Nc3ccccc3OC)=C(C)Nc3nc(SCc4ccccc4)nn32)cc1 (stereo unspecified),76%
17,Cc1ccc(S(=O)(=O)N(CC(=O)Nc2c(C)cccc2C)c2cccc(Cl)c2)cc1,46% (active)
18,CCOc1ccc(CNC(=O)Cc2ccc(NC(=O)N3CCSc4ncccc43)cc2)cc1,96%
19,CC(=O)N(Cc1cccnc1)c1nc2ccc(F)cc2s1,81%
20,CCc1ccc(NC(=O)CC2C(=O)N(c3cccc(OC)c3)C(=O)N2Cc2ccco2)cc1 (stereo unspecified),25% (active)
21,CC(Oc1ccccc1)C(=O)Nc1ccc(C(=O)OCc2cc(=O)n3ccsc3n2)cc1 (stereo unspecified),87%
22,COc1cccc(C(=O)Nc2c(C(=O)c3ccc(F)cc3)oc3ccccc23)c1,66%
23,O=C(CN1C(=O)C2(SCC(=O)N2c2cccc(Cl)c2)c2ccccc21)NCCc1ccccc1 (stereo unspecified),104%

row,SMILES,survival
1,CCOC(=O)c1[nH]c(C)c(CCC(=O)NCc2cccc(Cl)c2)c1C,76%
2,O=C(COc1ccc(Cl)cc1Cl)Nc1cccc2cccnc12,79%
3,Cc1ccc(C)c(CSc2nc3ccncc3n2Cc2nc(-c3ccccc3Cl)oc2C)c1,71%
4,CC(=O)Nc1ccc(NC(=O)CSc2nc3ccccc3nc2N2CCCCC2)cc1,57%
5,CCCN1C(C(=O)c2ccccc2)=C(OC(=O)COc2ccccc2)c2ccccc2S1(=O)=O,49%
6,Cc1nc2nc(SCC(=O)Nc3cccc(Cl)c3)nn2c(C)c1Cc1ccccc1,85%
7,Cc1ccc(OCCn2c(C3CC(=O)N(Cc4ccc(F)cc4)C3)nc3ccccc32)c(C)c1 (stereo unspecified),3% (active)
8,Cc1ccc(C)c2nc(SCC(=O)OC(C)C)c(C#N)cc12,92%
9,O=C(Cn1cc(SCc2ccccc2F)c2ccccc21)N1CCCCCC1,73%
10,COc1ccc(-c2noc(-c3ccc(NCc4cccnc4)c([N+](=O)[O-])c3)n2)cc1,56%
11,O=C(c1ccccc1Cl)n1nc(-c2cccnc2)nc1NCc1ccc(F)cc1,55%
12,O=C(CN1C(=O)CCc2cc(S(=O)(=O)N3CCCCC3)ccc21)NCc1ccc(Cl)cc1,78%
13,CCCN1CCN(CCCNC(=O)c2ccc3c(c2)sc2nc(-c4ccc(OC)cc4)cn23)CC1,73%
14,CCc1ccc(-c2nc3cc(NC(=O)c4ccc(C)c(C)c4)ccc3o2)cc1,151%
15,Fc1ccc(CN2CCc3nc(N4CCN(c5ccccc5F)CC4)ncc3C2)c(F)c1,77%
16,Cn1c(=O)nc2n(-c3ccc(Cl)c(Cl)c3)c3cc(Cl)ccc3cc-2c1=O,87%
17,CCC(=O)N1c2ccccc2CC1C(=O)NCc1cccc(OC)c1OC (stereo unspecified),84%
18,CCOC(=O)c1c(NC(=O)COc2cccc(C(F)(F)F)c2)sc2c1CCCCC2,60% (active)
19,CCOC(=O)c1ccc(NC(=O)c2cc3c(n(-c4ccc(C)cc4)c2=O)CC(C)(C)CC3=O)cc1,153%
20,Fc1ccc(-n2cc(-c3ccccc3)c3c(NC4CCCCC4)ncnc32)cc1,85%
21,O=C(Cn1ncc2c3ccccc3n(Cc3ccc(Cl)cc3)c2c1=O)N1CCCCCC1,84%
22,O=C(Cn1nc2c(cc1=O)CCCC2)NCc1ccccc1,105%
23,Cc1cc(C)nc(NC(=O)C(c2ccccc2)c2ccccc2)n1,115%

row,SMILES,survival
1,COc1ccc(C)cc1S(=O)(=O)Nc1cccc(-c2ccc(N3CCCC3)nn2)c1,78%
2,COC(=O)c1ccccc1NC(=O)c1cn2c3c(ccc(Cl)c3c1=O)OC(C)C2 (stereo unspecified),84%
3,Cc1cccc(Cn2c(Cc3ccccc3)nc3ccccc32)c1,22% (active)
4,CC(=O)N1CCC2(CC1)OC(=O)C(C)=C2C(=O)NCc1ccc(Cl)cc1,58%
5,Cc1ccc2oc(=O)c3cnn(CC(=O)N4CCN(c5ccc(F)cc5)CC4)c3c2c1,106%
6,O=C(Cn1c(=O)n(CCc2ccccc2)c(=O)c2c3c(sc21)CCCC3)Nc1ccc(F)c(F)c1,84%
7,O=C(NCc1ccccc1)N1CCc2c(sc3c2CCCC3)C1c1ccccc1 (stereo unspecified),75%
8,CCCS(=O)(=O)N1CC(=O)N(c2cccc(Cl)c2C)C(C)(C(=O)NC2CCCC2)C1 (stereo unspecified),99%
9,CCN(CC)c1cc(C)c2cc(NC(=O)c3ccccc3Cl)ccc2n1,55%
10,Cc1cccc(C)c1OCc1cc(=O)n2c3c(sc2n1)CCCC3,-17% (active)
11,CCN(CC)S(=O)(=O)c1ccc2c(c1)N(CC(=O)Nc1cccc(C)c1C)C(=O)C1CCCN21 (stereo unspecified),-2% (active)
12,Cc1ccc2c(c1)-c1ncc(C(=O)c3cc(Br)ccc3O)cc1CO2,62%
13,CN(C)c1ccc(NC(=O)Cn2c(SCc3ccccc3F)nc3cccnc32)cc1,124%
14,Cc1cc(O)c(C(=O)c2cnc3c(c2)COc2ccccc2-3)cc1Cl,76%
15,COc1ccccc1Cn1c(C2CC(=O)N(c3ccccc3OC)C2)nc2ccccc21 (stereo unspecified),49%
16,Cc1cccc(Cc2c(C)nc3nc(SCC(=O)NC4CCCCC4)nn3c2C)c1,40% (active)
17,Cc1ccc(C)c(N2CCN(C(=O)c3ccc4c(c3)c(C)c(C)n4C)CC2)c1,73%
18,CCC1CN(C(=O)Nc2cccc3c2CCCC3)c2cc(C)ccc2O1 (stereo unspecified),49%
19,CC1CCN(C(=O)c2cc(-c3ccc(Cl)cc3)on2)CC1,66%
20,O=C(Cc1ccccc1)Nc1c(C(=O)c2ccccc2)oc2ccccc12,3% (active)
21,Cn1c(COc2ccccc2C(C)(C)C)nc2ccccc21,5% (active)
22,CN1CCN(S(=O)(=O)c2ccc(Br)c3ccccc23)CC1,99%
